Compound activity (PubChem)
Rows were chosen to be rich in hits. Some 3.5% of all compounds tested hit in one or more screens of this group.
FBW7 act = FBW7 E3 ligase activators, primary screen, biochemical, AlphaScreen, human | F-box/WD repeat-containing protein 7 (Homo sapiens), Q969H0 | AlphaScreen FBW7–phospho-cyclin E peptide binding, activator screen | normalized activity (activation), % at 26.1 µM | 650,000 compounds, 0.13% hits | AID 1259310, 2017; in the data active means normalized activity above about 1.9%;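 further: purified mutant Fbw7 with reduced substrate affinity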
Target sequence (Q969H0 whole entry, looked up): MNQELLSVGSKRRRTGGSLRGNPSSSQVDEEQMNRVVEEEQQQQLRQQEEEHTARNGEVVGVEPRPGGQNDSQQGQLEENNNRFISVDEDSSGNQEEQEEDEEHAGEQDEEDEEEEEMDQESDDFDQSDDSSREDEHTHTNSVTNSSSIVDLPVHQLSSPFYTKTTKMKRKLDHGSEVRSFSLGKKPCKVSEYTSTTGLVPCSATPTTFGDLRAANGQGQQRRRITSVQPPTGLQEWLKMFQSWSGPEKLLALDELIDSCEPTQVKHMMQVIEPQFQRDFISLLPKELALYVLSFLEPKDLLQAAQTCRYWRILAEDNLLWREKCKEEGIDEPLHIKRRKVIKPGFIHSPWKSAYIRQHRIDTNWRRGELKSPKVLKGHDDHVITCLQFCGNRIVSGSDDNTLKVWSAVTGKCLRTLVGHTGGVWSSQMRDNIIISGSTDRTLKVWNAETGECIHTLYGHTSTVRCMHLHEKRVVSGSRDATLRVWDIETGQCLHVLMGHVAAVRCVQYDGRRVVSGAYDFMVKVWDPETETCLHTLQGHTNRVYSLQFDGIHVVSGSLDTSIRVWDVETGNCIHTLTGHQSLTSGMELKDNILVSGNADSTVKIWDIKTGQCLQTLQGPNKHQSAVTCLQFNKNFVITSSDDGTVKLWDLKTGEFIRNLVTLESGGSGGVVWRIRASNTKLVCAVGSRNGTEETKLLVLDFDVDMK
TEAD-YAP inh = TEAD-YAP interaction inhibition, primary screen, TEAD-YAP interaction inhibitor project, luminescence, HEK-TIYL cells. TEAD-Gal4/YAP UAS-luciferase luminescence. inhibition, % at 9.12 µM. 640,000 compounds, 1.4% hits. AID 1259422, 2018; in the data active means inhibition above about 32%;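 further: 0% = median of test compound wells and 100% = reference inhibitor wells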
GPR151 activ = activators of human GPR151, primary screen, cell-based, PathHunter beta-arrestin, luminescence | PathHunter beta-arrestin GPR151 cells | 650,000 compounds, 1% hits | activation, % at 11.2 µM | G-protein coupled receptor 151 (Homo sapiens), Q8TDV0; in the data active means activation above about 4.9%;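 further: 0% = median of compound wells and 100% = cells with positive control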
MITF inh = MITF inhibitors, primary screen, biochemical, AlphaScreen, human. Microphthalmia-associated transcription factor (Homo sapiens), O75030. AlphaScreen MITF homodimerization, bead proximity signal. inhibition, % at 2.6 µM. 650,000 compounds, 0.91% hits; in the data active means inhibition above about 50%;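 further: 0% = vehicle wells with protein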
Numbers without * were called inactive.

Screening Cc1ccc2sc(-c3ccc(NS(C)(=O)=O)cc3)nc2c1 returned FBW7 act 1.5, TEAD-YAP inh -20.1, GPR151 activ -1.2 and MITF inh 13.0.
Screening CCCCCCCCNC(=O)c1ccc([N+](=O)[O-])o1 returned FBW7 act -0.2, TEAD-YAP inh 34.7*, GPR151 activ 0.4 and MITF inh 1.4.
Screening CCCCN(CCCC)C(=O)Cc1cccs1 returned FBW7 act -0.1, TEAD-YAP inh 44.3*, GPR151 activ 0.8 and MITF inh 0.1.
CCOC(=O)C1CCN(c2c(Nc3ccc(C)c(F)c3)c(=O)c2=O)CC1 was read as FBW7 act -0.2, TEAD-YAP inh -9.8, GPR151 activ -0.2 and MITF inh -0.6.
NC(=O)c1ccsc1Nc1ccnc(Nc2ccc(N3CCOCC3)cc2)c1 was read as FBW7 act -0.3, TEAD-YAP inh 29.1, GPR151 activ -1.1 and MITF inh 12.5.
`O=C1c2ccccc2-c2c(Nc3ccccc3)c(=O)[nH]c3cccc1c23` gave FBW7 act -0.1, TEAD-YAP inh 49.4*, GPR151 activ 0.2 and MITF inh 7.2.
COc1ccccc1C(=O)Nn1c(-c2ccc(C(C)(C)C)cc2)nc2ccccc2c1=O was read as FBW7 act 0.0, TEAD-YAP inh 39.7*, GPR151 activ -0.2 and MITF inh 17.3.
For COc1cc(NC(=O)c2cccc(-c3cccc(C(C)=O)c3)c2)cc(OC)c1OC the results were FBW7 act 0.0, TEAD-YAP inh 29.9, GPR151 activ 3.1 and MITF inh -1.9.
NC(=O)c1ccccc1Nc1cc(NC(=O)Cc2ccc(F)cc2)ncc1Cl was read as FBW7 act -0.4, TEAD-YAP inh 81.4*, GPR151 activ 0.8 and MITF inh 7.9.
`O=C(NN1C(=O)CCC1=O)c1ccccc1O` gave FBW7 act -0.1, TEAD-YAP inh 47.0*, GPR151 activ 3.3 and MITF inh -17.2.
Cn1nnc(-c2ccc(Nc3nccc(-c4cc(C#N)cc(N5CCCC(O)C5)c4)n3)cc2)n1 (configuration not stated) was read as FBW7 act 0.0, TEAD-YAP inh 63.4*, GPR151 activ 1.0 and MITF inh -0.4.
For Cc1ccc2c(c1)N(CCC(=O)NC1CCCC1)C(=O)C(C)O2 (configuration not stated) the results were FBW7 act -0.3, TEAD-YAP inh 10.8, GPR151 activ 2.1 and MITF inh -3.8.
COCc1cc(C)nc2sc(C(=O)c3ccccc3)c(N)c12 was read as FBW7 act 0.9, TEAD-YAP inh 1.1, GPR151 activ -1.9 and MITF inh 3.5.
Screening COCc1c(C(=O)N/N=C/c2ccc(Cl)cc2)nnn1-c1nonc1N returned FBW7 act 0.1, TEAD-YAP inh 4.4, GPR151 activ -0.5 and MITF inh 5.7.
O=C(O)c1cc(N2C(=O)C3CCCCC3C2=O)ccc1N1CCOCC1 (configuration not stated) was read as FBW7 act 0.0, TEAD-YAP inh 5.6, GPR151 activ 0.9 and MITF inh -8.4.
For Cc1ccc(NC(=O)c2cc([N+](=O)[O-])cc(Cl)c2O)c(C)c1 the results were FBW7 act -0.1, TEAD-YAP inh 52.9*, GPR151 activ -9.0 and MITF inh 5.7.
For NC(=O)c1ccc(-c2nc(NCCN3CCOCC3)c3ncn(-c4ccccc4)c3n2)cc1 the results were FBW7 act 0.0, TEAD-YAP inh 60.7*, GPR151 activ 3.6 and MITF inh 7.0.
CCOc1cc(C2Nc3ccccc3NC3=C2C(=O)CC(c2ccc(OC)c(OC)c2)C3)cc([N+](=O)[O-])c1O (configuration not stated) was read as FBW7 act 0.4, TEAD-YAP inh -4.0, GPR151 activ -1.8 and MITF inh 25.9.
CC1Cc2cc(-c3cc(CC(=O)NCc4cccnc4)no3)ccc2O1 (configuration not stated) was read as FBW7 act 0.0, TEAD-YAP inh 34.2*, GPR151 activ 0.0 and MITF inh 5.7.
For COc1ccc(-c2cnc3c(Nc4cc(OC)c(OC)c(OC)c4)nccn23)cc1 the results were FBW7 act -0.2, TEAD-YAP inh -7.6, GPR151 activ 1.1 and MITF inh -3.5.
For Cc1ccc(N2C(=O)NC(NC(=O)c3cccnc3)(C(F)(F)F)C2=O)cc1 (configuration not stated) the results were FBW7 act -0.1, TEAD-YAP inh 3.9, GPR151 activ -0.5 and MITF inh 0.7.
For CN(C)c1ccc(/C=C(\C#N)c2nn(-c3ccccc3)c(N)c2C#N)cc1[N+](=O)[O-] the results were FBW7 act -0.1, TEAD-YAP inh -3.7, GPR151 activ 1.8 and MITF inh 7.5.
